Data as given in PubChem BioAssay AID1259400 (National Center for Advancing Translational Sciences (NCATS), 2018).
Several values for one entry are separate records, joined by “and”; a condition that tells them apart may be missing. Equal values may be shown once. Out of some 350,000 compounds screened, about 2,100 (0.6%) were called active. Another 1% or so got no clear call; they are omitted.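 How the source made its calls: active means activity change of -60% or lower, but not beyond a set lower limit; inconclusive means change between -60% and -40%, or beyond the set limit; inactive means change above -40%.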 This excerpt belongs to a sample that is enriched for actives. More than one record can exist for a structure, and the calls need not agree.

Target: Relaxin receptor 1 (Homo sapiens) (UniProt Q9HBX9)
Assay: qHTS Assay for Antagonists of the Relaxin Receptor RXFP1
Conditions: HEK293-RXFP1, relaxin-stimulated cAMP HTRF, 30 min; at 57.5 µM; stronger effect = lower value
On the % scale 0 is the no-effect control and ±100 the full control effect.

Sequence of Relaxin receptor 1 (Homo sapiens) (Q9HBX9 whole entry, looked up): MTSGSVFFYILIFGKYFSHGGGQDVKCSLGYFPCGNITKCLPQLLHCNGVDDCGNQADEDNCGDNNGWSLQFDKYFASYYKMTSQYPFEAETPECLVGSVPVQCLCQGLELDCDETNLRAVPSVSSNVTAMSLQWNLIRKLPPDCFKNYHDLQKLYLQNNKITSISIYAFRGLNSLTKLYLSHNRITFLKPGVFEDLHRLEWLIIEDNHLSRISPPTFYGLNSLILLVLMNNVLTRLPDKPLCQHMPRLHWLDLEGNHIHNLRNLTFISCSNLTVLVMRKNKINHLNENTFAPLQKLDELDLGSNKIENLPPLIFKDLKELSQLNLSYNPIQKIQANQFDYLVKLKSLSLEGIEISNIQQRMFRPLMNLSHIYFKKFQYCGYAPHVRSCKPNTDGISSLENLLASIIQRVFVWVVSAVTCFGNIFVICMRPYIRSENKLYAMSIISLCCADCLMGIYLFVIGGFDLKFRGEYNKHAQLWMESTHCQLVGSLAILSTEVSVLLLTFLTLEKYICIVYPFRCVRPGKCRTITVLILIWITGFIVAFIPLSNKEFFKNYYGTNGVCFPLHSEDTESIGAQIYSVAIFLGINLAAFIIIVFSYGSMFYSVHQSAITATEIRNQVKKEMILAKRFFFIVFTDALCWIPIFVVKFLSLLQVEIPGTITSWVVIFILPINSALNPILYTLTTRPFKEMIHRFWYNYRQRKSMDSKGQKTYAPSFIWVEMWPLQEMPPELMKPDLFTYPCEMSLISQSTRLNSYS

Activity change, negative = inhibition, inactive:
CSc1ccccc1NC(=O)CCS(=O)(=O)c1nc(-c2cccs2)cc(C(F)(F)F)n1 0.767%
O=C(NCCN1CCOCC1)c1ccc2c(c1)N(Cc1cccc(Cl)c1)C(=O)c1ccccc1S2(=O)=O 2.8%
O=C(NNC(=O)C1CCC1)c1ccccc1 -1.83%
NC(=O)COc1ccc(/C=N/NC(=O)C2CCCN2S(=O)(=O)c2ccc(Cl)cc2)cc1 (centres undefined) -2.72%
CC(=O)c1ccc(NC(=O)CSc2c(C(C)C)cnc3c2c(=O)n(C)c(=O)n3C)cc1 3.09%
COC(=O)c1ccccc1NC(=O)C(Cc1ccccc1)N1Cc2ccccc2C1=O (centres undefined) -13.9%
CCOC(=O)c1ccc(NC(=O)C2CC(=O)N(c3ccc(C(C)C)cc3)C2)cc1 (centres undefined) 4.6%
Cc1ccc(CN2CCC(CNC(=O)c3cnn(-c4ccccc4Cl)c3C3CCN(C(=O)OC(C)(C)C)CC3)CC2)cc1 -35.3%
CC(C)c1ccc(NC(=O)Cn2nnc(C(=O)NCCc3ccccc3)c2N)cc1 7.65%
Cc1cc(O)c(C(c2ccccc2)N2CCN(c3ccccc3F)CC2)c(=O)n1Cc1ccco1 (centres undefined) -24.2%
COc1ccc(OC)c(CNC(=O)C2CCCN(c3nc4ccccc4o3)C2)c1 (centres undefined) 24.2%
O=C(NC1CC1)c1ccc(-c2ccccc2)cc1 -5.32%
CN1CCN(c2oc(-c3ccc(COc4ccc(Cl)cc4)o3)nc2C#N)CC1 -10.5%
O=C(CC1N=C2c3ccccc3N=C(SCc3ccc(F)cc3)N2C1=O)NCc1cccs1 (centres undefined) -7.63%
CCCS(=O)(=O)c1c(Nc2ccccc2C)sc(C(=O)c2ccccc2)c1N -38.6%
CCCn1c2ccccc2c2cnn(CC(=O)N3CCCC(C(=O)OCC)C3)c(=O)c21 (centres undefined) 3.38%
O=c1c(=O)n(Cc2c(F)cccc2Cl)ccn1Cc1ccccc1 -0.809%
O=c1oc2ccccc2c(=O)c2ccccc12 10.6%
CCOc1ccc(-c2cc3c(=O)n(CC(=O)NCc4ccc(OC)cc4)ccn3n2)cc1 4.95%
CCc1cccc(NC(=O)CN(C)S(=O)(=O)c2ccc3[nH]c4c(c3c2)CCCC4)c1 -7.15%
Cc1ccc(-c2cc(C(=O)Oc3ccccc3Cl)no2)cc1C -12.2%
CCc1nnc(SCc2c(F)cccc2Cl)c2cc3sccc3n12 3.15%
Clc1ccc(CSc2nncn3c2cc2occc23)cc1 -27.8%
CCc1cccc(C)c1Nc1c(-c2ccc(N(C)C)cc2)nc2ncccn12 -15.1%
Cc1cccc(N2CCN(C3=C(c4ccccc4)C(=O)c4ccccc43)CC2)c1C -0.811%
Cc1cccc(N2CCN(C(=O)C3CCN(S(=O)(=O)c4cnc[nH]4)CC3)CC2)c1C -5.38%
COc1cccc(Cn2c(SCc3ccc(C(=O)N4CCC(C)CC4)cc3)nc3ccncc32)c1 0.54%
Cc1ccc(-n2nc(CO)c(C(=O)NCCc3ccccc3)n2)cc1 -19.5%
Cc1ccc(Nc2c(-c3ccc(Cl)cc3)nc3sccn23)c(C)c1 -23.7%
NCC[C@H](O)C(=O)N[C@@H]1C[C@H](N)[C@@H](O[C@H]2O[C@H](CN)[C@@H](O)[C@H](O)[C@@H]2O)[C@H](O)[C@@H]1O[C@H]1O[C@H](CO)[C@@H](O)[C@H](N)[C@@H]1O -6.65%
Cc1nnc(N/N=C/c2ccccn2)[nH]c1=O 5.71%
CCCN1CCc2nc(N3CCN(C)CC3)ncc2C1 3.24%
COc1cccc(/C=C2\SC(=S)N(CCCC(=O)N3CCOCC3)C2=O)c1 9.2%
S=c1[nH]nc(-c2cc(-c3ccsc3)n[nH]2)n1-c1ccccc1 -4.32%
O=C(CN1CCOCC1)Nc1cccc([N+](=O)[O-])c1 -13.2%
Cc1cccc(Cn2c(SCc3ccc(C(=O)N4CCC(C)CC4)cc3)nc3ccncc32)c1 -27.4%
CC1(C)CC(=O)C=C(N2CCOCC2)C1 -12.6%
Cc1ccccc1OCc1ccc(-c2nc(C#N)c(N3CCCCC3)o2)o1 -8.24%
Cc1ccc2nsnc2c1NC(=O)c1ccccc1[N+](=O)[O-] -9.18%
COc1ccccc1C(=O)NCC(=O)OCC(=O)Nc1nnc(-c2ccccc2)o1 -0.478%

Activity change, negative = inhibition, -32.7% (inactive) and -89.7% (active):
COc1ccc(-c2nc(CCNC(=O)c3ccc(Br)o3)cs2)cc1

Activity change, negative = inhibition, active:
CCCCNC(=O)c1ccc(-n2c(=S)[nH]c3ccccc3c2=O)cc1 -80.7%
Cc1ccccc1-n1nnc2c(=O)oc3ccccc3c21 -91.4%
Cc1ccc(C(C(=O)NCC2CCCO2)N(C(=O)c2snc(C(N)=O)c2N)c2ccc(C(C)C)cc2)o1 (centres undefined) -74%
O=C(CSc1ccc([N+](=O)[O-])cn1)Nc1ccc(N2CCOCC2)cc1 -66.8%
O=C(Nc1nc(-c2ccco2)c(-c2ccco2)s1)c1ccco1 -61.6%
CCN1CCC(O)(/C=C/c2ccc(C)cc2)C(C(=O)/C=C/c2ccc(C)cc2)C1 (centres undefined) -75.3%
Cc1cccc(CS(=O)(=O)c2ncc(Cl)c(C(=O)Nc3ccc(F)cc3)n2)c1 -95.9%
O=[N+]([O-])/C=C/c1ccc2c(ccn2Cc2ccccc2)c1 -93.7%
